Source: PubChem
Shown are actives, neighbours in structure and some others; about 2% of the full set was active somewhere.
CHRM4 PAM: human M4 muscarinic receptor positive allosteric modulators, primary screen, CHO-K1 cells, Fluo-8 calcium fluorescence; Muscarinic acetylcholine receptor M4 (Homo sapiens), P08173; CHO-K1 hM4/Gqi5, ACh EC20; 0% = ACh EC20, 100% = maximal ACh; activation, % at 3 µM; 0.4% of 360,000 active; AID 624126, 2012;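 active means activation above its plate's cutoff, the mean activation of sample wells plus 3 SD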
Target sequence (P08173 whole entry, looked up): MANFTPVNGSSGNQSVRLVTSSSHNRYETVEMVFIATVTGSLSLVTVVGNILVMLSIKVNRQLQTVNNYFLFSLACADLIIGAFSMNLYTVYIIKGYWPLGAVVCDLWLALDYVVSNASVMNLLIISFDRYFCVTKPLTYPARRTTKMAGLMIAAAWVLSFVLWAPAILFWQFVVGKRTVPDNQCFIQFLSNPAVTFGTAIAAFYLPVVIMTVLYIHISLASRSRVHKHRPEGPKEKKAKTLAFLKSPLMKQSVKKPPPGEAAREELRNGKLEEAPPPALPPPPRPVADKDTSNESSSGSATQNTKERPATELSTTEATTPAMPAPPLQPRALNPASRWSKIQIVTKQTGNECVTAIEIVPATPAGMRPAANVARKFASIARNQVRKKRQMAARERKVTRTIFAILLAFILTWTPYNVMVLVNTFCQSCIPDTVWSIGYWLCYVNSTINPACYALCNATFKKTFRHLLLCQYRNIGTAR
M1 PAM parental: nonselective calcium activators in parental CHO-K1 cells, primary screen, counter-screen for M1 PAM project, cell-based, Fluo-8 calcium fluorescence, full deck, 1536-well. ATP EC20; 0% at ATP EC20, 100% at ATP max. activation, % at 3 µM. 0.02% of 360,000 active. AID 602247, 2012;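 active means activation above the run cutoff, the mean activation of all test compounds plus 3 SD, cut at about 40% in these data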;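 further: peak over basal fluorescence ratio in a 140 s read after ATP addition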
CHRM4 agonist: human M4 muscarinic receptor agonists, primary screen, CHO-K1 cells, Fluo-8 calcium fluorescence; Muscarinic acetylcholine receptor M4 (Homo sapiens), P08173; CHO-K1 hM4/Gqi5; vehicle 0%, full acetylcholine response 100%; activation, % at 3 µM; 0.14% of 360,000 active;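 active means activation above the run mean over all test wells plus 3 SD, cut at about 32% in these data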;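 further: peak over basal fluorescence ratio per well then scaled between controls; 0% = DMSO wells and 100% = acetylcholine at EC100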
CHO-K1 Ca antag: counter-screen for M1 antagonists: effect in parental CHO-K1 cells; ATP-induced calcium, Fluo-8 fluorescence; inhibition, % at 3 µM; 0.6% of 360,000 active; AID 602250;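 active means inhibition above a per-plate cutoff, the plate's mean sample inhibition plus 3 SD, cut at about 24% in these data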;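 further: 0% = DMSO plus EC80 ATP and 100% = DMSO alone without ATP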
CHRM4 antagonist: human M4 muscarinic receptor antagonists, primary screen, CHO cells, Fluo-8 calcium fluorescence | Muscarinic acetylcholine receptor M4 (Homo sapiens), P08173 | CHO-hM4 cells, ACh EC80 | inhibition, % at 3 µM | 0.73% of 360,000 active;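 active means inhibition above its plate's cutoff, the mean inhibition of sample wells plus 3 SD, cut at about 27% in these data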;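 further: 0% = acetylcholine EC80 with DMSO and 100% = DMSO without agonist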
CHO-K1 Ca ag: counter-screen for M1 agonists: effect in parental CHO-K1 cells. Fluo-8 calcium fluorescence; scaled to maximal ATP response, vehicle zero. activation, % at 3 µM. 0.48% of 360,000 active; in the data active means activation above about 15%;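 further: untransfected CHO-K1 host cells lacking M1 receptor as counterscreen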
The depositor's hits bear a star; ! = repeats disagree.

SMILES	CHRM4 PAM	M1 PAM parental	CHRM4 agonist	CHO-K1 Ca antag	CHRM4 antagonist	CHO-K1 Ca ag
NC(=O)c1ccc(N=Cc2c(O)n(Cc3ccco3)c(=O)[nH]c2=O)cc1	-10	5	0	-7	6	1
Clc1ccccc1CNC1CN2CCC1CC2 (stereo not drawn)	-10	7	0	1	17	0
Cc1ccc(/C=C2/C(=O)NC(=O)N(CC3CCCO3)C2=O)s1 (stereo not drawn)	6	14	1	1	-2	19*
COc1ccc(-n2nc(C(=O)NCC(=O)N3CCC4(CC3)OCCO4)c3ccccc3c2=O)cc1OC	-1	-6	10	-10	2	4
CCCCCCn1c(=O)c(C(=O)Nc2ncccc2C)c(O)c2ccccc21	-2	11	1	-1	1	0
NC(Cc1ccc(Cl)cc1)c1csc(Nc2ncccn2)n1 (stereo not drawn)	-14	23	2	-26	96*	5
CN1CCN(Cc2ccccc2Sc2ccccc2)CC1	-38	11	7	-10	95*	3
N#CC1=C(N)Oc2c(c(=O)oc3ccccc23)C1c1cccnc1 (stereo not drawn)	13	6	-1	-11	0	0
C[C@]12CCC(OC(=O)CCC(=O)O)CC1=CCC1C2CC[C@]2(C)C(=O)CCC12 (stereo partly drawn)	2	-10	0	-4	-4	0
Clc1ccc2c(c1)C(OC1CN3CCC1CC3)c1ccccc1CS2 (stereo not drawn)	-42	25	16	-8	99*	11
C[N+]1(C)CCC(OC(=O)C(c2ccccc2)c2ccccc2)CC1	-16	7	0	1	98*	0
O=c1[nH]c(=O)n(CCC2=CCCCC2)c(O)c1C=NCCCn1ccnc1	-1	29	1	-16	-8	0
O=C(Cc1ccccc1)Oc1cccc(N2C(=O)CCC2=O)c1	-3	20	0	-6	1	0
CC(C)(C)c1ccc(CSc2cnn(C(C)(C)C)c(=O)c2Cl)cc1	-4	-10	12	32*	11	18*
Cc1cc(OCC(=O)N2CCC(C(N)=O)CC2)c2c3c(c(=O)oc2c1)CCCC3	11	13	1	-7	-23	1
CCOC(=O)[C@]12Cc3ccc(C)cc3[C@H]1N(C1CCCCC1)C(=O)c1ccccc12	2	9	-3	3	6	2
Cc1ccc(-c2cc(-c3ccccc3)cc(-c3ccccc3)[n+]2-c2ccc(C(=O)O)cc2)cc1	25*	-1	2	-14	17	0
C[C@]12CC[C@H](OS(=O)(=O)O)CC1=CC[C@@H]1[C@@H]2CC[C@]2(C)C(=O)CC[C@@H]12	-1	10	0	5	71*!	0
CCN1CCN(c2nc3c(c(=O)[nH]2)CCCC3)CC1	26*	14	0	-7	-1	0
CCOC(=O)c1ccccc1NC(=O)c1c(O)[nH]c(=O)[nH]c1=O	9	17	0	-11	5	1
Cc1ccc(-c2cc(-c3ccc(C)cc3)[n+](-c3ccc(C(=O)O)cc3)c(-c3ccc(C)cc3)c2)cc1	3	1	0	0	-11	4
CSc1ccc(CN2CCN(Cc3ccccc3Cl)CC2)cc1	-9	1	-1	-3	5	0
O=C1NC(=O)N(c2ccc3c(c2)OCO3)C(=O)/C1=C/c1ccc(N2CCCC2)o1	-6	7	5	6	3	8
CC(=O)N1CCC(N2CCCC(C(=O)c3cccc(Cl)c3)C2)CC1 (stereo not drawn)	-21	19	1	-5	27*	0
CN1CCN(CCOC2c3ccccc3CSc3ccc(Cl)cc32)CC1 (stereo not drawn)	-43	24	11	-5	83*	4
SMILES	CHRM4 PAM	M1 PAM parental	CHRM4 agonist	CHO-K1 Ca antag	CHRM4 antagonist	CHO-K1 Ca ag
COC(=O)c1c(C)n(Cc2ccco2)c2ccc(O)cc12	1	15	2	-5	5	2
O=c1[nH]c(=S)n(CCC2=CCCCC2)c(O)c1C=NCCCn1ccnc1	-19	-6	-1	25*	29*	0
CC1(C)NCCN2C(=O)CSC21 (stereo not drawn)	0	-3	1	14	-4	0
C[N+]1(C)C2CCC1CC(OC(=O)c1c[nH]c3ccccc13)C2 (stereo not drawn)	0	26	0	-12	-5	0
O=C1CCCN1CC#CCN1CCCC1	-19	13	84*	5	81*	0
CC(=O)c1cccc(NC(=O)N2C[C@H]3C[C@@H](C2)c2cccc(=O)n2C3)c1	-5	-18	0	29*	9	0
O=C1NC(=O)N(c2ccc3c(c2)OCO3)C(=O)/C1=C/c1ccsc1	6	0	0	2	-10	0
CCCOC(=O)c1ccc(-[n+]2c(-c3ccccc3)cc(-c3ccccc3)cc2-c2ccccc2)cc1	-14	6	5	2	46*	5
C[N+]1(C)C2CCC1CC(OC(=O)c1ccco1)C2 (stereo not drawn)	-23	26	0	-17	8	1
CCN1CCN(C(=O)COc2ccc3oc4c(c3c2)CCCC4)CC1	-2	-18	0	8	-2	0
CN1CCN(S(=O)(=O)c2ccc(Cl)nc2)CC1	-1	11	0	2	5	3
CC(C)(C)c1ccc(C(=O)C2CCCN(Cc3ccon3)C2)cc1 (stereo not drawn)	-6	16	4	-7	-2	3
CN(C)CCNC(=O)c1cccn(Cc2cccc(C(F)(F)F)c2)c1=O	2	21	2	-17	-2	1
COc1cccc(C(=O)C2CCCN(C3CCOCC3)C2)c1 (stereo not drawn)	-12	15	1	-17	7	1
CCOC(=O)c1c(NS(=O)(=O)c2ccccc2)n(CCCOC)c2nc3ccccc3nc12	23*	-3	3	5	0	-1
CCN1CCN(c2cn[nH]c(=O)c2Cl)CC1	4	20	1	-12	3	0
OC(CNCc1ccccc1)c1ccc(Cl)cc1 (stereo not drawn)	-1	5	4	-6	-4	2
CC(C)=CCN1CC[C@@]2(C)c3cc(O)ccc3CC1C2C (stereo partly drawn)	-16	1	1	6	34*	-1
O=C(O)c1cccc(NC(=O)N2C[C@H]3C[C@@H](C2)c2cccc(=O)n2C3)c1	8	20	2	-2	-16	0
CCc1ccc(-c2nn(Cc3ccccc3)cc2C=O)cc1	-4	-10	-1	9	11	-1
